Structures are written as SMILES. Activity calls are given as the source filed them.

The target of assay [1] is Albumin (Bos taurus) (UniProt P02769). Kind of assay: compounds binding labelled BSA control protein – biochemical, small-molecule microarray, Alexa647 label, 635/667 nm fluorescence, artefact control for SMM control protein annotation, profiling panel (AID 1118).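 Note: score merges 667 nm emission intensity and signal-to-noise per printed compound spot.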 The settings on record: BSA-A647 binding, fluorescence 635 nm, higher = more signal.
Albumin (Bos taurus), sequence (P02769 whole entry, looked up): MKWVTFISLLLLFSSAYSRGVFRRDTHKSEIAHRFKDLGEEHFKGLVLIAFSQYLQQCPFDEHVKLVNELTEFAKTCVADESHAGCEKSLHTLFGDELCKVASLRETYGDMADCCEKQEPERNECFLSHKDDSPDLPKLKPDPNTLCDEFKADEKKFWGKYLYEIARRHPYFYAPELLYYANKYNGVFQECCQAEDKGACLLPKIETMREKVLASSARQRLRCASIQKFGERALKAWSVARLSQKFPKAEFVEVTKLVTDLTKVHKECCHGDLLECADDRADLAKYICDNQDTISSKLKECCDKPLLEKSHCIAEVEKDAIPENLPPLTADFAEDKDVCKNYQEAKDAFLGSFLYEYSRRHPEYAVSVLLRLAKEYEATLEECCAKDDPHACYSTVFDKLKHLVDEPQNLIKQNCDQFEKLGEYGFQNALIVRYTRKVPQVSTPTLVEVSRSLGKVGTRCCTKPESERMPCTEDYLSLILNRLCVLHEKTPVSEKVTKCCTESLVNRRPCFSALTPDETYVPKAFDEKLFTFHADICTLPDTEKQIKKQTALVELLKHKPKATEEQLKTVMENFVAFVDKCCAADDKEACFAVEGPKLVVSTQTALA
A short description of assay [2]: probe aXIP binding to arrayed compounds – biochemical, NeuroSMM set, 635/667 nm fluorescence, primary screen (AID 1119).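 Note: probe is the protein aXip251-270 applied at 1 µg/mL to compound-printed slides; binding of probe to printed compounds measured as 667 nm fluorescence plus signal to noise.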 The following applies: small-molecule microarray, higher = more signal, called active from +8 up or from −8 down.
The nature of assay [3]: probe aNOTCH3 binding on compound microarray – biochemical, small-molecule microarray, 635/667 nm fluorescence, primary screen (AID 1120).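 Note: probe is a biotin-tagged antibody raised against NOTCH3 rather than NOTCH3 protein; score merges spot fluorescence near 667 nm with spot signal to noise.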 The settings on record: higher = more signal.
A short description of assay [4]: probe aNOTCH2 binding on compound microarray – biochemical, small-molecule microarray, 635/667 nm fluorescence, primary screen (AID 1121).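 Note: score merges feature fluorescence read at 667 nm with its signal to noise.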 The settings on record: higher = more signal.
Assay [5] has as its target Carbonic anhydrase 2 (Homo sapiens) (UniProt P00918). Kind of assay: compounds binding carbonic anhydrase 2 – biochemical, small-molecule microarray, Alexa647-labelled CAII, profiling panel (AID 1122). The settings on record: CAII-A647 binding fluorescence, higher = more signal.
A short description of assay [6]: COS7 lysate on small-molecule microarray, probe aHis, 635 nm (AID 1123).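 Note: z-score combines 667nm fluorescence intensity with signal-to-noise per printed compound spot.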 The following applies: COS7 cell lysate, fluorescence, higher = more signal.
Assay [7] in a line: probe aLAP1 signal on lysate-treated microarray – cell lysate, small-molecule microarray, COS7 lysate, primary screen (AID 1124).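 Note: lysate comes from COS7 cells expressing LAP1 and is applied at 0.3 µg/mL; score merges spot fluorescence near 667 nm with signal-to-noise over triplicate slides.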 The settings on record: probe aLAP1, fluorescence, higher = more signal.
The test system of assay [8] is Sam68 (KHDRBS1). Kind of assay: compounds binding KHDRBS1 protein – biochemical, small-molecule microarray, 635 nm fluorescence, primary screen (AID 1125).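 Note: score merges 667 nm channel intensity with signal to noise over triplicate slides.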 The settings on record: higher = more signal.
The test system of assay [9] is Chordin-like protein 2 (CHRDL2). Briefly: compounds binding chordin-like 2 – biochemical, small-molecule microarray, 635 nm fluorescence, primary screen (AID 1126).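 Note: printed compound slides probed with Chrdl2 protein at 4 µg/mL for 1 h at 4 C; score merges 667 nm emission intensity with signal to noise over three replicate slides.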 The settings on record: fluorescence 635 nm, higher = more signal.
For assay [10], the target named is Concanavalin-A (Canavalia ensiformis) (UniProt P02866). Briefly: compounds binding concanavalin A lectin – biochemical, small-molecule microarray, Alexa647 label, 635 nm, artefact control for SMM control protein annotation, primary screen (AID 1127).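 Note: z combines 667 nm emission intensity with signal-to-noise across three replicate slides.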 The settings on record: ConA-A647 binding fluorescence, higher = more signal.
Concanavalin-A (Canavalia ensiformis), sequence (P02866 whole entry, looked up): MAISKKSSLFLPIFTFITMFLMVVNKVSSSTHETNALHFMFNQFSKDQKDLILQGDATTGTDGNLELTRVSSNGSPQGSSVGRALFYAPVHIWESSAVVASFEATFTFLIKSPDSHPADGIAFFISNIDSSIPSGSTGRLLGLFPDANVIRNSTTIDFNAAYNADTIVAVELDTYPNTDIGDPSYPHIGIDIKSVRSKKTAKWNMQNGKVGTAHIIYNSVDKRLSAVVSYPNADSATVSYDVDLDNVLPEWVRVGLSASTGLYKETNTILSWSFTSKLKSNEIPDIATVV

Regarding `C=C(CCCC)C(=O)CC[C@H](OC(=O)c1ccccc1-c1ccccc1C(=O)O)c1cccc(OCCO)c1`, the composite z-score in assay [1] was 0.314; in [3] it was -0.161; in assay [4], -0.126; in assay [5] it was 0.749; in [6] it was 0.729; in assay [7], 1.07. For the same compound, the composite z-score is 0.225 in assay [8], -0.189 in [9] and -1.14 in [10]. The composite Z-score in assay [2] was -0.634 (inactive).

As to `CCOC(=O)C[C@H]1[C@H](OC(=O)c2ccc(-c3ccccc3)cc2)[C@@H](NC(=O)C2CCCCC2)c2cc(OCCCO)ccc2N1C(=O)Cc1ccc(OC)cc1`, the composite z-score in [1] was 0.561; in assay [3], -0.0362; in [4] it was -0.182; in [5], -0.0434; in assay [6] it was 0.405; in [7] it was 0.652. Moreover, the values for the composite z-score in [8], in assay [9] and in [10] were 0.496, 0.0463 and -0.361, respectively. In [2], the composite Z-score is 0.204 (inactive).

Regarding `O=C1O[C@H](c2ccccc2)[C@H](c2ccccc2)N2[C@H]1[C@@H](C(=O)O)[C@]1(C(=O)Nc3ccccc31)[C@H]2c1ccc(OCCO)cc1`, the composite z-score in [1] amounted to 1.03; in assay [3], 0.0576; in assay [4] it was 0.024; in assay [5], 0.749; in [6], 1.79; in [7] it was 0.59. Besides, the values for the composite z-score in [8], in assay [9] and in [10] were 1.16, -0.192 and 0.864, respectively. In addition, the composite Z-score in assay [2] is -0.617 (inactive).

In the case of `COc1ccc([Si](C)(C)[C@H]2[C@H](CC(=O)N(CCO)Cc3ccccc3)O[C@@]3(C(=O)N(c4ccccc4)c4ccccc43)[C@@H]2C)cc1`, the composite z-score is 0.504 in assay [1]; 0.123 in assay [3]; -0.117 in assay [4]; 0.34 in [5]; 0.66 in [6]; 0.264 in [7]. In addition, the results for the composite z-score in assay [8], in assay [9] and in assay [10] were 1.2, 1.19 and 1.06, respectively. In assay [2], the composite Z-score was 0.308 (inactive).

In the case of `COC(=O)[C@@]1(Cc2ccccc2)[C@H]2c3cc(C(=O)N(C)C)n(CCF)c3C[C@H]2CN1C(=O)c1ccccc1`, the composite z-score in assay [1] was determined as 1.11; in [3], 0.62; in assay [4] it was 0.334; in assay [5] it was 0.531; in assay [6], 3.26; in [7], 1.08. In addition, the composite z-score in assay [8] is 0.302; in assay [9] it was -0.927; in assay [10], 0.517. Moreover, in assay [2], the composite Z-score is 0.507 (inactive).

Regarding `C=CC[C@]1(C(N)=O)N=C(c2ccc(OCCCO)cc2)O[C@H]1c1ccccc1N=[N+]=[N-]`, the composite z-score is 0.601 in assay [1]; 0.067 in assay [3]; -0.0586 in assay [4]; 0.79 in [5]; 2.53 in assay [6]; 0.87 in assay [7]. Besides, the composite z-score in assay [8] worked out at 0.994; in assay [9] it was 0.783; in assay [10] it was 0.883. In addition, the composite Z-score in [2] was 1.13 (inactive).

On to `O=C1c2ccccc2[C@@]2(Cc3ccccc3N(CC(F)(F)F)C2=O)[C@H](c2ccc(CO)cc2)N1Cc1ccccc1`, for which the composite z-score was -0.507 in assay [1]; 0.0698 in [3]; -0.219 in assay [4]; -0.13 in assay [5]; -0.211 in [6]; 0.0163 in assay [7]. Also, the composite z-score in assay [8] came out at 0.166; in [9], 0.62; in assay [10] it was 0.0118. For the same compound, in [2], the composite Z-score was -0.207 (inactive).

Consider `COC(=O)c1c2oc(c1C(=O)OC)C(=O)N[C@H](Cc1ccccc1)Cn1cc(nn1)C1(CCCCC1)NC(=O)N[C@H](CO)CC2`, for which the composite z-score was 0.264 in assay [1]; -0.0113 in assay [3]; -0.15 in assay [4]; 0.765 in assay [5]; 0.856 in assay [6]; 0.474 in [7]. The composite z-score in [8] was 0.0112; in assay [9] it was -0.2; in assay [10] it was -1.71. Moreover, the composite Z-score in assay [2] is 0.605 (inactive).

`CCOC(=O)C[C@H]1[C@H](OC(=O)c2ccccc2-c2ccccc2)[C@@H](NC(=O)CC(C)C)c2cc(OCCCO)ccc2N1C(=O)c1ccccc1`: the composite z-score in [1] was 0.079; in [3] it was -0.0406; in assay [4], -0.0698; in assay [5], 0.742; in assay [6] it was 0.429; in assay [7] it was -0.161. Also, the composite z-score in assay [8] worked out at 0.207; in [9], 0.389; in assay [10], 0.125. In addition, the composite Z-score in assay [2] is 0.305 (inactive).

For `CCOC(=O)C1=CCC(c2cccn2C(=O)OC(C)(C)C)N(S(=O)(=O)c2ccc(C)cc2)C1` (stereo not given), the composite z-score came to 0.871 in assay [1]; 0.17 in [3]; 0.0351 in assay [4]; 0.523 in assay [5]; 2.82 in [6]; 0.421 in assay [7]. The composite z-score in assay [8] came out at 0.948; in assay [9] it was 0.551; in [10], 0.722. Further, the composite Z-score in [2] was 0.76 (inactive).

As to `C=C(C(=O)CC[C@@H](OC(=O)c1ccccc1-c1ccccc1C(=O)O)c1ccc(CO)o1)C(C)C`, the composite z-score in assay [1] is -0.41; in [3] it was -0.0858; in [4] it was -0.112; in [5], 0.75; in [6] it was 0.163; in assay [7], 0.464. For the same compound, the values for the composite z-score in assay [8], in assay [9] and in assay [10] were 0.754, 0.386 and 0.278, respectively. Further, the composite Z-score in assay [2] is 0.0692 (inactive).

In the case of `CN1C(=O)C2C=CC(C(O)COCc3ccccc3)N(Nc3ccc([N+](=O)[O-])cc3[N+](=O)[O-])C2C1=O` (stereo not given), the composite z-score was 0.186 in assay [1]; 0.0596 in assay [3]; 0.046 in assay [4]; 0.368 in [5]; 1.49 in assay [6]; 0.578 in [7]. In addition, the figures for the composite z-score in assay [8], in [9] and in assay [10] were 0.447, -0.693 and -0.445, respectively. For the same compound, the composite Z-score in [2] was 0.215 (inactive).

Turning to `CC1CC/C=C\[C@H]2OC34C=CCN(CCN5CCOCC5)C(=O)[C@H]3N(C(CO)C(C)C)C(=O)[C@@H]4C2C(=O)O1` (stereo not given in full), the composite z-score in assay [1] was -0.466; in assay [3], -0.111; in [4], -0.0837; in [5] it was 0.854; in assay [6], 0.214; in assay [7], 1.47. For the same compound, the composite z-score in [8] was 0.889; in [9], -0.571; in [10], 0.475. For the same compound, the composite Z-score in assay [2] was 0.769 (inactive).

In the case of `C=CCNC(=O)[C@@H]1[C@H]2C(=O)O[C@H](c3ccccc3)[C@H](c3ccccc3)N2[C@H](c2ccc(O)cc2)[C@@]12C(=O)N(C(=O)OCCOC)c1ccc(C#CCC(C(=O)OC)C(=O)OC)cc12`, the composite z-score in assay [1] was 0.366; in [3], 0.0813; in [4], -0.084; in assay [5], 0.271; in assay [6] it was 1.33; in [7], 0.793. Moreover, the composite z-score was 1.3 in assay [8], 0.413 in assay [9] and 0.601 in [10]. The composite Z-score in [2] is 0.903 (inactive).

For the origin of these results see PubChem BioAssay.
